Avidin fluor = avidin bead compound fluorescence profile | 0.38% of 220,000 active | AID 1775 | Avidin beads, compound fluorescence 488/530 nm, flow cytometry; hits give high values | fluorescence (KMESF) at 10 µM; in the data active = fluorescence above about 47
RGS7-Gao = modulates binding of RGS7 to human Galphao | P09471 | Multiplexed bead flow cytometry; actives lie on both sides | binding response (% of control), % at 10 µM | 0.35% of 220,000 active | AID 1439; in the data active = binding response below about 49% or above about 150%; inconclusive = no clear call, values can overlap the other calls; inactive = in between;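 note: fluorescent Galphao held in activated GDP-AlF4 state binding bead-coupled RGS7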
Target sequence (P09471 whole entry, looked up): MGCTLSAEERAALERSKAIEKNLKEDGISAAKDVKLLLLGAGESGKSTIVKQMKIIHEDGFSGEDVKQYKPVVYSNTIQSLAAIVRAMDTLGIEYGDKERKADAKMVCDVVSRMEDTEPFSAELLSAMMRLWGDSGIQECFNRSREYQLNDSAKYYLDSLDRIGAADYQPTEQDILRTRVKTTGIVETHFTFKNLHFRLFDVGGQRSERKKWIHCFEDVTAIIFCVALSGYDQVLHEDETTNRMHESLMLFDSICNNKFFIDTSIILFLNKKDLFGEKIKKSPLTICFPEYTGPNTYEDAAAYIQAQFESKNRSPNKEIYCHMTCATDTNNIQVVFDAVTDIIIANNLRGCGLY
RGS4-Gao reg = modulates binding of RGS4 to human Galphao | AID 1415 | binding response (% of control), % at 10 µM | Multiplexed bead flow cytometry; actives lie on both sides | 0.33% of 220,000 active | P09471; in the data active = binding response below about 49% or above about 150%; inactive = in between;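 note: fluorescent Galphao activated with aluminum fluoride binding bead-coupled RGS4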
RGS16-Gao HTS = regulators of human RGS16-Galphao interaction | bead-based flow cytometry RGS16-Galphao binding, fluorescence; actives lie on both sides | binding response (% of control), % at 10 µM | 0.38% of 220,000 active | AID 1441;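 note: Galphao activated by GDP with aluminum fluoride before binding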
Target sequence (O15492 whole entry, looked up): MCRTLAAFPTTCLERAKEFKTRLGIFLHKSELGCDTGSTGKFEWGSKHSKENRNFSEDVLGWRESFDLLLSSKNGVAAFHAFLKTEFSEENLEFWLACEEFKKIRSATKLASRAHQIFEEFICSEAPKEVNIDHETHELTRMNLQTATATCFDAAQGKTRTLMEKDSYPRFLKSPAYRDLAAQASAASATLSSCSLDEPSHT
Target sequence (P09471 whole entry, looked up): as the sequence (P09471 whole entry, looked up) above
GSH bead fluor = compound fluoresces at 488/530 nm on GSH beads | GSH beads flow cytometry, compound fluorescence 488/530 nm; hits give high values | fluorescence (KMESF) at 10 µM | 0.25% of 190,000 active | AID 1776; in the data active = fluorescence above about 89;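 note: glutathione beads carrying GST-tagged Bcl family fusion proteins plus one bare bead set; values are compound well signal with DMSO vehicle wells as background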
RGS8-Gao = regulators of human RGS8-Galphao interaction; 0.34% of 220,000 active; response (percent of control binding), % at 10 µM; AID 1423; P09471; multiplexed bead flow cytometry, RGS8-Galphao binding; actives lie on both sides; in the data active = response below about 60% or above about 140%; inactive = in between;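 note: Galphao activated as the GDP aluminium fluoride complex binding bead-coupled RGS8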
RGS-Gao = regulators of human RGS4-Galphao interaction; shares compounds with RGS16-Gao HTS; multiplexed bead flow cytometry, RGS–Galpha-o binding; RGS4–Galpha-o binding response, % at 10 µM; 99% of 1,600 active; AID 1504;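 note: fluorescently labeled Galpha-o bound to GDP with aluminium fluoride binding biotinylated RGS beads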
Avidin counter = interferes with biotinylated probe binding to avidin beads; shares compounds with RGS16-Gao HTS; streptavidin beads, fluorescein-biotin binding, flow cytometry; inhibition, % at 10 µM; 1,700 tested, under 10 active;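 active = inhibition above 50%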;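 note: median green fluorescence of gated singlet beads compared with DMSO control wells; 0% = DMSO wells and 100% = complete loss of bead fluorescence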
RGS8-Gao single = RGS8-Galphao interaction regulation, single point confirmation; shares compounds with RGS16-Gao HTS; binding response (% of control), % at 10 µM; bead-based flow cytometry RGS8-Galphao binding, fluorescence; actives lie on both sides; 3% of 1,700 active; in the data active = binding response below about 72% or above about 130%; inactive = in between;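 note: Galphao activated as GDP AlF4 complex before binding bead RGS8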
RGS7-Gao single = confirmation of regulators of human RGS7-Galphao interaction; shares compounds with RGS16-Gao HTS; bead-based flow cytometry RGS7-Galphao binding; actives lie on both sides; response (percent of control binding), % at 10 µM; 7.8% of 1,700 active; AID 1837; in the data active = response below about 75% or above about 130%; inactive = in between;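 note: fluorescent Galphao activated with GDP and aluminum fluoride binding bead-coupled RGS7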
RGS16-Gao single = confirmation of regulators of human RGS16-Galphao interaction; bead-based flow cytometry, RGS16-Galphao binding; actives lie on both sides; 4% of 1,700 active; shares compounds with RGS16-Gao HTS; response (% of control binding), % at 10 µM; in the data active = response below about 74% or above about 130%; inactive = in between;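 note: Galphao activated as the GDP aluminium fluoride complex binding bead-coupled RGS16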
RGS4-Gao confirm = RGS4-Galphao interaction regulation, single point confirmation; shares compounds with RGS16-Gao HTS; RGS4-Galphao binding, multiplexed bead flow cytometry; actives lie on both sides; binding response (% of control), % at 10 µM; 4% of 1,700 active; in the data active = binding response below about 74% or above about 130%; inactive = in between
RGS19-Gao conf = confirmation of regulators of human RGS19-Galphao interaction; shares compounds with RGS16-Gao HTS; bead-based flow cytometry RGS19-Galphao binding; actives lie on both sides; response (percent of control binding), % at 10 µM; 5% of 1,700 active; AID 1841; in the data active = response below about 50% or above about 160%; inactive = in between;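 note: 100% = no compound control and 0% = blank background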
* = called active by the depositor; i = inactive; ? = inconclusive; . = no result given; [ ] = dose if it differs, or a comment. Rows were chosen to be rich in hits. Some 1.2% of all compounds tested hit in one or more screens of this group. Unless noted, the rule behind the calls is not given here.

SMILES	Avidin fluor	RGS7-Gao	RGS4-Gao reg	RGS16-Gao HTS	GSH bead fluor	RGS8-Gao	RGS-Gao	Avidin counter	RGS8-Gao single	RGS7-Gao single	RGS16-Gao single	RGS4-Gao confirm	RGS19-Gao conf
CC(C)C1OC(c2cccc(NC(=O)c3cccs3)c2)OCC1(C)C (centres undefined)	24	105	101	100	12	103	.	.	.	.	.	.	.
COc1ccc(/C=C2\SC(=NCc3ccccc3)N(Cc3ccccc3)C2=O)cc1OC	6	121	123	122	32	117	.	.	.	.	.	.	.
Oc1cc2c(cc1O)C1c3ccc(O)c(O)c3OCC1(O)C2 (centres undefined)	0	32*	67	3.4*	18	19*	67*	.	.	.	.	.	.
CC(C)(C)c1ccc(-c2nc(-c3ccncc3)no2)cc1	3	89	81	23*	20	75	81*	.	.	.	.	.	.
O=C(Cc1ccccc1)Nn1c(O)c(/C=C2\C=Nc3ccccc32)sc1=S	5	100	99	262*[activator]	12	137	99*	0	100	103	101	103	98
CSC1=NSC2=NC(=O)/C(=C/c3coc4ccccc4c3=O)C(=N)N12	94*	174*[activator]	150	200	13	92	150*	.	.	.	.	.	.
CCc1cccc(CC)c1NC(=O)C1CC(=O)N(c2ccc3c(c2)OCCO3)C1 (centres undefined)	2	88	86	-578*	8	107	86*	.	.	.	.	.	.
Cc1ccc(S(=O)(=O)/N=C(/Nc2ccc3[nH]c(=O)[nH]c3c2)c2ccc(F)cc2)cc1	37	152*[activator]	104	100	14	99	104*	-1	107	102	117	105	116
O=C1CCCC(O)=C1C1C2=C(CCCC2=O)OC2=C1C(=O)CCC2	12	104	106	122	15	107	.	.	.	.	.	.	.
O=C(CSc1nc(O)cc(=O)n1C1CCCC1)Nc1cccc(Cl)c1Cl	12	101	100	100	26	101	.	.	.	.	.	.	.
CC(C)(C)SCCNS(=O)(=O)c1ccc2ccccc2c1	9	99	101	104	31	100	.	.	.	.	.	.	.
COc1ccc(OC)c(S(=O)(=O)N2CCC(C(=O)NCCc3ccc(OC)c(OC)c3)CC2)c1	.	.	.	.	17	.	.	2	102	103	106	102	117
COc1ccc(/C=N/N=C2/CC(C)(C)Cc3n[nH]c(=O)cc32)cc1	9	?	101	101	11	99	.	.	.	.	.	.	.
CCOC(=O)CNC(=O)Cc1ccc(OC)cc1	7	?	90	89	.	92	.	.	.	.	.	.	.
COc1ccc(C(=O)Nc2ccc3oc(-c4cccc(Cl)c4)cc(=O)c3c2O)cc1	7	?	87	91	.	96	.	.	.	.	.	.	.
CN(C)C(=O)CSC1c2ccccc2C(=O)N1c1ccccc1 (centres undefined)	-2	15*	23*	-8	26	9.1*	.	-2	104	98	107	101	113
Cc1ccc(C)n1Cc1ccc(C(=O)O)cc1	21	49*	89	76	12	68	89*	.	.	.	.	.	.
CC(=O)NC(C)c1ccc(Cl)c(Cl)c1 (centres undefined)	5	133	139	i	32	156*[activator]	139*	.	.	.	.	.	.
CCOC(=O)CNNC(=O)Nc1ccc(Cl)c(Cl)c1	6	112	123	326*[activator]	13	153*[activator]	123*	1	100	105	98	102	93
O=C(CSC(=S)N1CCCCC1)Nc1ncc2c(n1)CC(c1ccco1)CC2=O (centres undefined)	7	?	181*[activator]	166	.	144*[activator]	.	0	95	95	97	94	94
COCC1CCCCN1Cc1cn(-c2ccccc2)nc1-c1ccc2c(c1)OCO2 (centres undefined)	69*	182*[activator]	116	113	11	104	116*	0	100	95	97	98	76
CN1CCN(CCCNC(=O)c2ccc3c(c2)N(Cc2ccccc2)CCS3)CC1	3	134	142	140	25	145*[activator]	142*	0	102	105	102	102	105
CCCCNC(=O)c1cnc2n(c1=O)CCS2	29	103	102	99	23	101	.	.	.	.	.	.	.
COC(=O)c1cc(C(=O)c2ccc(Cl)cc2)n2c(=O)/c(=C\N(C)C)sc12	15	?	103	103	12	101	.	.	.	.	.	.	.
CC(C)NC(=O)CN1CCN(Cc2nc(C(c3ccccc3)c3ccccc3)no2)CC1	11	95	95	98	13	98	.	.	.	.	.	.	.
CCOC(=O)c1cc2sccc2n1CC(=O)N1CCCC1	48*	150*[activator]	113	121	31	104	113*	-1	96	96	96	95	94
Cc1scc(C(=O)NNC(=S)NCC2CCCO2)c1-c1ccccc1 (centres undefined)	1	100	98	22*	12	71	98*	2	92	89	90	90	99
CCOC(=O)N1CCN(C(=O)C2CCN(C(=O)c3cc(OC)cc(OC)c3)CC2)CC1	6	130	123	205*[activator]	9	134	123*	1	101	100	101	100	112
CC(C)(C)c1nnc2sc(SC/C(O)=C(\C#N)c3nc4ccccc4[nH]3)nn2c1=O	5	161*[activator]	177*[activator]	178*[activator]	30	148*[activator]	.	0	101	95	97	96	87
NCCCC(=O)O	7	103	103	116	20	105	.	.	.	.	.	.	.

From PubChem
